This excerpt belongs to a sample that is enriched for hits.
NS1 function inh: blocks influenza NS1 protein function | Potency, µM (titrated, usually from 46.1 µM), inactives show at the highest dose activity, positive = more growth | 270,000 compounds, 0.4% hits | AID 2326; calls by dose curve; further: potency means the concentration at half of the fitted maximal effect; actives are rising curves; nearly all actives have a fitted effect of over 50% in size
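A cell-based growth assay was used: compounds that relieve NS1-induced slow growth of budding yeast raise OD600. Assay medium was yeast nitrogen base with ammonium sulphate and -URA supplement, pH 6.0, with 2% galactose.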
AmpC inh no detg: AmpC beta-lactamase inhibition without detergent. P00811. AmpC nitrocefin hydrolysis, absorbance 480 nm, 0.0001% Triton. Potency, µM (series often up to 57.1 µM), for inactives: at the highest dose activity change, negative = inhibition, usual class: inhibitors. 330,000 compounds, 0.52% hits. AID 485341;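 further: potency means the concentration at half of the fitted maximal effect; plate controls were no compound for no effect and no enzyme for full effect; nearly all actives have a fitted effect of over 20% in size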
Target sequence (P00811 whole entry, looked up): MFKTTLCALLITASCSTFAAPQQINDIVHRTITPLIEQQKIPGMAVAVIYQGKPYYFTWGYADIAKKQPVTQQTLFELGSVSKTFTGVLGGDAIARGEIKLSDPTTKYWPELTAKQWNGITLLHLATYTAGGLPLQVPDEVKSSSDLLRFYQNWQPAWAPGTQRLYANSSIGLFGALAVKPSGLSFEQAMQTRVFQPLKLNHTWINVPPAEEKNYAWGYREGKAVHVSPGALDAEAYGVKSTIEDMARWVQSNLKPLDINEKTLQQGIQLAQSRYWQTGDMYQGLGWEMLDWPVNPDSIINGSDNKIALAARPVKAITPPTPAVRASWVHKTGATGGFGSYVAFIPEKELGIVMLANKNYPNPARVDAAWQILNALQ
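20 mM phosphate pH 7.0 + 0.01% (detergent screen) or 0.0001% Triton X-100; 5.3 nM AmpC reagent; cpd preinc 15 min RT; nitrocefin (800 uM stock) to start; A480 q20 s × 4 min; Activity was normalised to no-enzyme and no-compound control wells.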
Shiga inhibitor: blocks Shiga toxin action in Vero cells; AID 2315; Vero cells, Shiga toxin protein synthesis inhibition reporter; inhibition, % at 38.7 µM; 290,000 compounds, 9.2% hits; in the data active means inhibition mostly above about 28%, no sharp cut-off; inactive means mostly below about 43%; further: 0% is about no effect
AmpC inh detg: inhibitors of E. coli AmpC beta-lactamase with detergent | P00811 | AmpC hydrolysis of nitrocefin, absorbance 480 nm, 0.01% Triton | Potency, µM (doses to about 114 µM), inactives show at the top dose activity change, negative = inhibition, most hits filed as inhibitors | 370,000 compounds, 0.041% hits;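 further: potency means the concentration at half of the fitted maximal effect; 0% = no-compound wells and -100% = no-enzyme wells; nearly all actives have a fitted effect of over 25% in size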
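20 mM phosphate pH 7.0 + 0.01% (detergent screen) or 0.0001% Triton X-100; 5.3 nM AmpC reagent; cpd preinc 15 min RT; nitrocefin (800 uM stock) to start; A480 q20 s × 4 min; Activity was normalised to no-enzyme and no-compound control wells.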
CHX counter: affects cycloheximide protein synthesis inhibition readout, counter-screen | cell reporter, cycloheximide protein synthesis inhibition counterscreen | max response, % | 300,000 compounds, 12% hits; in the data active means max response mostly above about 13%, no sharp cut-off; inactive means mostly below about 14%; further: read at 38.3 µM for the half of the compounds with a filed dose; 0% is about no effect
Active calls of the source: *; ? = inconclusive; . = no result shown; + = active, no number. Unless noted, the call rests on the fitted dose curve; in most records, active means well fitted curve in the direction sought with a large enough effect; inconclusive means small, poorly fitted or top-dose-only effect, or another doubt; inactive means no such curve, though single readings can be large; an effect the other way counts as inactive or inconclusive.

SMILES	NS1 function inh	AmpC inh no detg	Shiga inhibitor	AmpC inh detg	CHX counter
COc1ccc(-c2nc(CSCC(=O)NCCc3ccc(OC)c(OC)c3)c(C)o2)cc1	.	.	.	-7%	.
COc1ccc(CNC(=O)Cn2c(=O)cc(-c3ccccc3)c3c(C)nn(C)c32)cc1	.	.	.	19%	.
CC1=C(C)CC(C(=O)Nc2nc(C)cs2)C(C(=O)O)C1 (stereo unspecified)	15%	-3%	-15	-9%	-3
c1ccc(CSc2nnc(-c3cccs3)o2)cc1	-120%	-21%	101*	?	46*
COc1ccc(-c2nn(-c3ccccc3)cc2/C=N/Nc2ccc(Cl)c(C(=O)O)c2)cc1OC	9%	5%	72*	0%	19*
COc1ccc(NC(=O)C(=O)NCC(c2ccc3c(c2)OCO3)N2CCN(C)CC2)cc1 (stereo unspecified)	.	.	.	6%	.
CCOC(=O)/C=C/C(=O)Nc1ccc(S(=O)(=O)N2CCCCCC2)cc1	-2%	-36%	1	-3%	-2
COc1cccc(C(=O)NCc2ccc(-c3nc4ccccc4s3)cc2)c1	5%	-53%	70*	-5%	36*
Cc1cc2ccccc2c[n+]1CC(O)C[n+]1cc2ccccc2cc1C	1%	.	.	.	.
O=C(Oc1ccc2ccccc2c1Cl)N1CCCCCC1	-17%	-31%	71*	?	66*
CCCOC(=O)c1ccc(NC(=O)c2ccc(Br)o2)cc1	-44%	-15%	52*	?	56*
COc1cc(-c2nc(-c3ccc(NC(=O)c4ccc5c(c4)OCO5)cc3)no2)cc(OC)c1OC	-12%	0%	68*	2%	40*
O=C(CC1Oc2ccccc2NC1=O)NCc1ccccc1 (stereo unspecified)	4%	-11%	14	-17%	-3
O=C(O)c1ccccc1C(=O)Nc1c(-c2ccccc2)nc2ccccn12	5%	-3%	18	5%	27*
Cc1cccc(NC(=O)c2ccc(NCCc3ccccc3)c([N+](=O)[O-])c2)c1	12%	-15%	-6	?	-2
COc1cccc(CN(C)C(=O)c2ccc3c(=O)n4c(nc3c2)CCC4)c1OC	-2%	-1%	69	3%	36*
Fc1ccc2cc(-c3ccccc3F)ncc2c1	.	0%	.	.	.
COc1ccc(C2(c3ccc(OC)cc3)NC(=O)N(CC(=O)Nc3ccccc3)C2=O)cc1	-18%	-41%	-8	-1%	-1
O=C(c1ccccc1)c1c2c(cc3sc4ccccc4[n+]13)-c1cccc3cccc-2c13	-56%	107%	38*	?	27*
CCCn1c(C2CCCN2c2nc(-c3cccc(Br)c3)cs2)nc2ccccc21 (stereo unspecified)	25%	-3%	-2	-8%	-1
CCCCCc1nc2ccccc2c(=O)n1N	0%	-14%	-13	2%	22*
O=C(NNc1ncnc2ccccc12)c1cccc(Cl)c1	4%	-13%	52*	1%	31*
O=C(CN(Cc1ccccc1)S(=O)(=O)c1ccc2c(c1)OCCO2)Nc1ccc2c(c1)OCCO2	22%	-24%	36*	4%	28*
COc1ccc(S(=O)(=O)NCCSCc2ccco2)cc1OC	10%	-27%	-1	1%	6
CCn1c(C)nc2cc(C(=O)NN=Cc3ccccc3OC(F)F)ccc21	.	-15%	.	.	.
SMILES	NS1 function inh	AmpC inh no detg	Shiga inhibitor	AmpC inh detg	CHX counter
S=C(c1ccc(-c2cc(Cl)ccc2Cl)o1)N1CCOCC1	-5%	-25%	-4	-2%	2
Cc1ccc(S(=O)(=O)NCCc2nnc3ccc(SCc4ccccc4C)nn23)cc1	.	.	.	-4%	.
Nc1nc(SCC(=O)Nc2ccc(F)cc2)[nH]c(=O)c1NC(=O)c1ccc(F)c(F)c1	6%	-15%	-7	-15%	12
CCCOC(=O)c1ccc(NC(=O)C2C3C=CC(O3)C2C(=O)O)cc1 (stereo unspecified)	-26%	2%	50	-3%	32*
O=C(NCc1cccnc1)c1ccc(-c2ccccc2[N+](=O)[O-])o1	13%	-14%	40*	0%	11
CCOC(=O)C(CCc1ccccc1)NC(C)C(=O)N1Cc2cc(OC)c(OC)cc2CC1C(=O)O (stereo unspecified)	.	.	-5	.	-2
N#Cc1ccccc1OCC(=O)N1CCN(c2ccccc2)CC1	.	.	.	16%	.
Cc1ccc2nc(C(O)C(O)c3nc4ccc(C)cc4[nH]3)[nH]c2c1 (stereo unspecified)	-11%	-41%	122*	-6%	46*
C=C1CC2C(=O)N(Cc3cc(OC)ccc3OC)C(C(=O)OCC)C1N2C (stereo unspecified)	.	.	10	.	10
COc1ccc(SCCN2CC[C@@H](C)CCC2=O)cc1	.	-12%	.	1%	.
COc1c(Cl)cccc1-c1cn2ccc(C)cc2n1	-36%	6%	81*	2%	42*

Compound activity (PubChem)
